Usually inhibition stands for the change of the read-out against control, counted positive when it falls.

Structures are written as SMILES.

Assay [1] has as its target Tyrosine-protein kinase CSK (Homo sapiens) (UniProt P41240). The conditions noted are these: at 1 µM.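 Also: each value is an averaged inhibition reading.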
The target in assay [2] is T1, Discoidin domain-containing receptor 2 (Homo sapiens) (UniProt Q16832).
T1 sequence (whole entry): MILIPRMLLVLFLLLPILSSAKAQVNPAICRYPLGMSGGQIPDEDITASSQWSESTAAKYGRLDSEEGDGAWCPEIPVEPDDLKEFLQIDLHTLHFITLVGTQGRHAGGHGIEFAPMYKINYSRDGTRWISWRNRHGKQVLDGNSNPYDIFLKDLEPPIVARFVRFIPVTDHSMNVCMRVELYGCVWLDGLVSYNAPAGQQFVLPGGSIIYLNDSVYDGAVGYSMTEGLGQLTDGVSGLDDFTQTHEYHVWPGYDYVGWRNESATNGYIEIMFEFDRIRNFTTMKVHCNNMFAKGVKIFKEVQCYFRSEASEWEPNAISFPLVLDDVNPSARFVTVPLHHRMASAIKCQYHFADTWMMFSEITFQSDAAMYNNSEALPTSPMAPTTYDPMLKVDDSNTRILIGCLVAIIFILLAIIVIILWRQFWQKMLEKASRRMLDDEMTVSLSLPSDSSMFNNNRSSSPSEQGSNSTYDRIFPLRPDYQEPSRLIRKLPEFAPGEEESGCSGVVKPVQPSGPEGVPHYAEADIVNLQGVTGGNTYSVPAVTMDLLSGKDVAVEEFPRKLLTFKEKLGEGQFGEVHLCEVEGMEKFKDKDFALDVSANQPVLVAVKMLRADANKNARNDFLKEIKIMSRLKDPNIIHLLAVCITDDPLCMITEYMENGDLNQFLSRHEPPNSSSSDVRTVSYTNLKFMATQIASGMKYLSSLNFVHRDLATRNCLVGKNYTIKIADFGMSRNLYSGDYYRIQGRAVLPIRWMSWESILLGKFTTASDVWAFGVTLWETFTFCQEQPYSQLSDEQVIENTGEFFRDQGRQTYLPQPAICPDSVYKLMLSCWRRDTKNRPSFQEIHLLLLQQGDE
To be noted: at 0.1 µM.

Assay [3] has as its target T1, Discoidin domain-containing receptor 2 (Homo sapiens). The conditions noted are these: at 1 µM.
Assay [4] concerns the target Epidermal growth factor receptor (Homo sapiens) (UniProt P00533). The conditions noted are these: at 0.1 µM.
The target is the same in assay [5]. To be noted: at 1 µM.
In assay [6] the test system is Epidermal growth factor receptor (Homo sapiens), P00533 [L858R]. The conditions noted are these: at 0.1 µM.
For assay [7] the test system is unchanged. The conditions noted are these: at 1 µM.
Assay [8] concerns Epidermal growth factor receptor (Homo sapiens), P00533 [L861Q]. To be noted: at 0.1 µM.
Assay [9] has the same test system. To be noted: at 1 µM.
In assay [10] the test system is Epidermal growth factor receptor (Homo sapiens), P00533 [T790M]. The conditions noted are these: at 0.1 µM.
Assay [11] has the same test system. The conditions noted are these: at 1 µM.
For assay [12], the system named is Epidermal growth factor receptor (Homo sapiens), P00533 [L858R,T790M]. To be noted: at 0.1 µM.
For assay [13] the test system is unchanged. The conditions noted are these: at 1 µM.
The target of assay [14] is Ephrin type-A receptor 2 (Homo sapiens) (UniProt P29317). The conditions noted are these: at 0.1 µM.
The target is the same in assay [15]. To be noted: at 1 µM.
The target of assay [16] is T2, Ephrin type-A receptor 3 (Homo sapiens) (UniProt P29320).
T2 sequence (whole entry): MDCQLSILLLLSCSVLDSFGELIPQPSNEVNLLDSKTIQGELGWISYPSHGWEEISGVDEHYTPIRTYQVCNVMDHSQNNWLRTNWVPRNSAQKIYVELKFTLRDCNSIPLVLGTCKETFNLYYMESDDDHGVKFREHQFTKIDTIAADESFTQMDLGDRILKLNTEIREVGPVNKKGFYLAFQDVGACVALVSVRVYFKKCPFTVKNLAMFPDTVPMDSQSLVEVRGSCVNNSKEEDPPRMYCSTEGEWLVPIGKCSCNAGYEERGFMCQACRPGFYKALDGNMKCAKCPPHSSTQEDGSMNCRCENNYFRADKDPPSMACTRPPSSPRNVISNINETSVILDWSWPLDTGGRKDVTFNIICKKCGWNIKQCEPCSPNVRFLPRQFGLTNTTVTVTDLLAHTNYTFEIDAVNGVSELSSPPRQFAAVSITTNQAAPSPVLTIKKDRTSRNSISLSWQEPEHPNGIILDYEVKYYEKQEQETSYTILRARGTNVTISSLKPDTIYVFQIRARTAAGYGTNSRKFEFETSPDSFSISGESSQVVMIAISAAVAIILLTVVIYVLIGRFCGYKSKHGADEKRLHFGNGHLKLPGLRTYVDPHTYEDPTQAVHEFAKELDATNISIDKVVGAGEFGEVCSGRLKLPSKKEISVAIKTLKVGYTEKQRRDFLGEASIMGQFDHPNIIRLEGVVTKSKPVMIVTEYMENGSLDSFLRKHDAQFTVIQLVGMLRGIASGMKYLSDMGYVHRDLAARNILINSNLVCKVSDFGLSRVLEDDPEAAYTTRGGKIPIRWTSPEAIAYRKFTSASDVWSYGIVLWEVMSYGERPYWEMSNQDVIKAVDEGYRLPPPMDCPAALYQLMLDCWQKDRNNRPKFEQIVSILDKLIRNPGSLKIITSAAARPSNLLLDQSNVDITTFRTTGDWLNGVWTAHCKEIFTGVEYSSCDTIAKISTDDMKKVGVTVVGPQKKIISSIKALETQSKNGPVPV
The conditions noted are these: at 0.1 µM.

Assay [17] has as its target T2, Ephrin type-A receptor 3 (Homo sapiens). To be noted: at 1 µM.
Assay [18] deals with Ephrin type-A receptor 4 (Homo sapiens) (UniProt P54764). The conditions noted are these: at 0.1 µM.
For assay [19] the target is unchanged. The conditions noted are these: at 1 µM.
For assay [20], the target named is T3, Ephrin type-B receptor 2 (Homo sapiens) (UniProt P29323).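 Also: reported as mean inhibition of EPHB2, from the GSK PKIS dataset.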
T3 sequence (whole entry): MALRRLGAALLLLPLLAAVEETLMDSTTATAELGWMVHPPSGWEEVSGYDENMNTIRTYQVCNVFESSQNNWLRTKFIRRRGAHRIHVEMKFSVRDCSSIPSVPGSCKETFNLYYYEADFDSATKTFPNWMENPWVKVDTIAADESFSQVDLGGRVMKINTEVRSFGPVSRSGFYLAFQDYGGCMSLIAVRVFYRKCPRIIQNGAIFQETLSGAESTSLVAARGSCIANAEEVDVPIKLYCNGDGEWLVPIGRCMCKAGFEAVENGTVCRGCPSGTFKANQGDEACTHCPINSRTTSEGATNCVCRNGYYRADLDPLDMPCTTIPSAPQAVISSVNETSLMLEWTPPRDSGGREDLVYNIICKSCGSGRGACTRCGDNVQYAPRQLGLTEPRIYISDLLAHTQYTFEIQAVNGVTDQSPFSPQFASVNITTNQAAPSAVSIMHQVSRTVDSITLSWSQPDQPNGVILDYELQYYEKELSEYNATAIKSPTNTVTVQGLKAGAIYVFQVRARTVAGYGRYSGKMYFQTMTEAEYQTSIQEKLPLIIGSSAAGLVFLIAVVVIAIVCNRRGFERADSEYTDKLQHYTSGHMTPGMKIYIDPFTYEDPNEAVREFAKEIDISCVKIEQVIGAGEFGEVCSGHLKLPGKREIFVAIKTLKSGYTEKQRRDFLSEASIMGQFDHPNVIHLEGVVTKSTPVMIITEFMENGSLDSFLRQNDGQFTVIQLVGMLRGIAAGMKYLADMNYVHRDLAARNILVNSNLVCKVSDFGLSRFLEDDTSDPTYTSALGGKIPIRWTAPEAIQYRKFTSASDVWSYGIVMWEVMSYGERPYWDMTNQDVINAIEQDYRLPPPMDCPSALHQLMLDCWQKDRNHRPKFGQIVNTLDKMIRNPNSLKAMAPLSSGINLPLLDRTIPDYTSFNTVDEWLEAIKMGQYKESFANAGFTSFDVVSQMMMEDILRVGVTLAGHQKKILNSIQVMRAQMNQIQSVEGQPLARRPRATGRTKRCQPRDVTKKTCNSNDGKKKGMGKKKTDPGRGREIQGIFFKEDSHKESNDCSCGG
To be noted: at 0.1 µM.

Epidermal growth factor receptor (Homo sapiens), sequence (P00533 whole entry): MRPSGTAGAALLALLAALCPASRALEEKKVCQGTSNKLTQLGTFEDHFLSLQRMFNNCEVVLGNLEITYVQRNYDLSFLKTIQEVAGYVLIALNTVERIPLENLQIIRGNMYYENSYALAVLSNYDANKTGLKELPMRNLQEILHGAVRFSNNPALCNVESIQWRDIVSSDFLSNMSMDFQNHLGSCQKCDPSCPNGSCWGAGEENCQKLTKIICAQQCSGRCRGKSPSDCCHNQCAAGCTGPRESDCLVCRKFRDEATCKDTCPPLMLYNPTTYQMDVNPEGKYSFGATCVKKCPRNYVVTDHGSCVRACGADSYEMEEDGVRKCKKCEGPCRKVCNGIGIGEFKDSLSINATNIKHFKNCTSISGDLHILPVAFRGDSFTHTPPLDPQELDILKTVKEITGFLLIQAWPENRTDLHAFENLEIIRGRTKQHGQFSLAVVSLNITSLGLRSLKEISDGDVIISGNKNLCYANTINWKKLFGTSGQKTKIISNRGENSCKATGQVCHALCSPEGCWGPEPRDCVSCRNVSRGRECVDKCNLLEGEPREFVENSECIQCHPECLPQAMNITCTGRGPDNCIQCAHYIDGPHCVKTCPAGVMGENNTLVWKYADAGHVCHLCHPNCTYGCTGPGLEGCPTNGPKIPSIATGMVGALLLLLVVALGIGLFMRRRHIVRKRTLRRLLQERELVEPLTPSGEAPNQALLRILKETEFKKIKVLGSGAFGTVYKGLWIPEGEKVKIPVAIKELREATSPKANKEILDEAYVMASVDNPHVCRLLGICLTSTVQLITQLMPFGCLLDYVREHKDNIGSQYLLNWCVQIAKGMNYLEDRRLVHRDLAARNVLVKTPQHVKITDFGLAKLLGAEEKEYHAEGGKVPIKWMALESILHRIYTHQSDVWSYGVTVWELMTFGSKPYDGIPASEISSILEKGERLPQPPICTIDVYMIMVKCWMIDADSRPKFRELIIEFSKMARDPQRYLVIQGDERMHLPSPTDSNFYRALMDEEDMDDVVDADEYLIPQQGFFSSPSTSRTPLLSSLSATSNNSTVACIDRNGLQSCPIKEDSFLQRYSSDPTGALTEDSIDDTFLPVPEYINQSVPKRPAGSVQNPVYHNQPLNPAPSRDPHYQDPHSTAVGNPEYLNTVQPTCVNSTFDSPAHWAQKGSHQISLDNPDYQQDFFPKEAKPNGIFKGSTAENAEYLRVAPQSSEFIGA
Ephrin type-A receptor 4 (Homo sapiens), sequence (P54764 whole entry): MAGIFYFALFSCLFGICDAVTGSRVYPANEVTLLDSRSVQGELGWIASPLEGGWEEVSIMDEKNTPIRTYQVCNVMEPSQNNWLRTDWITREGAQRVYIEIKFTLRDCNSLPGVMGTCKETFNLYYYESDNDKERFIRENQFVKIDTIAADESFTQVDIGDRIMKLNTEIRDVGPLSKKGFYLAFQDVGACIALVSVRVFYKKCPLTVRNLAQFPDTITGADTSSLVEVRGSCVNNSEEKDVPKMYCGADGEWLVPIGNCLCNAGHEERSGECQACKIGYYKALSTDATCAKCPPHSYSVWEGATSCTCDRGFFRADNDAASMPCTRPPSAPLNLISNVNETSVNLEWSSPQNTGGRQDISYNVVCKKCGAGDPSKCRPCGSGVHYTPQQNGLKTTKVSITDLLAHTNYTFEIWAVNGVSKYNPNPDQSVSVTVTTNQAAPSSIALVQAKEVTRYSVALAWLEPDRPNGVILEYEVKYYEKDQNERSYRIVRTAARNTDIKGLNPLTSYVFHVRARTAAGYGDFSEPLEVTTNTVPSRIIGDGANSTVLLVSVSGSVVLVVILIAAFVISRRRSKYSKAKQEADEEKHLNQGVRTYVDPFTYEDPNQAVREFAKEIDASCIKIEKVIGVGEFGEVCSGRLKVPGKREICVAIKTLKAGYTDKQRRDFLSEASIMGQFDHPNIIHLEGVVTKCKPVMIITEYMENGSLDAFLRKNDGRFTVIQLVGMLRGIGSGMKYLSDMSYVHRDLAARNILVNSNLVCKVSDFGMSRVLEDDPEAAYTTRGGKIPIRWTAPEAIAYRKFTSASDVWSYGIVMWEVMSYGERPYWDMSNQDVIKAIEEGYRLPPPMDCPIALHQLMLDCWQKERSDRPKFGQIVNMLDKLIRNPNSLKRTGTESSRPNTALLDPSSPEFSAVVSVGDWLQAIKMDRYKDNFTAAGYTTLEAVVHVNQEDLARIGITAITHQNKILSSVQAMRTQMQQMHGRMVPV
Ephrin type-A receptor 2 (Homo sapiens), sequence (P29317 whole entry): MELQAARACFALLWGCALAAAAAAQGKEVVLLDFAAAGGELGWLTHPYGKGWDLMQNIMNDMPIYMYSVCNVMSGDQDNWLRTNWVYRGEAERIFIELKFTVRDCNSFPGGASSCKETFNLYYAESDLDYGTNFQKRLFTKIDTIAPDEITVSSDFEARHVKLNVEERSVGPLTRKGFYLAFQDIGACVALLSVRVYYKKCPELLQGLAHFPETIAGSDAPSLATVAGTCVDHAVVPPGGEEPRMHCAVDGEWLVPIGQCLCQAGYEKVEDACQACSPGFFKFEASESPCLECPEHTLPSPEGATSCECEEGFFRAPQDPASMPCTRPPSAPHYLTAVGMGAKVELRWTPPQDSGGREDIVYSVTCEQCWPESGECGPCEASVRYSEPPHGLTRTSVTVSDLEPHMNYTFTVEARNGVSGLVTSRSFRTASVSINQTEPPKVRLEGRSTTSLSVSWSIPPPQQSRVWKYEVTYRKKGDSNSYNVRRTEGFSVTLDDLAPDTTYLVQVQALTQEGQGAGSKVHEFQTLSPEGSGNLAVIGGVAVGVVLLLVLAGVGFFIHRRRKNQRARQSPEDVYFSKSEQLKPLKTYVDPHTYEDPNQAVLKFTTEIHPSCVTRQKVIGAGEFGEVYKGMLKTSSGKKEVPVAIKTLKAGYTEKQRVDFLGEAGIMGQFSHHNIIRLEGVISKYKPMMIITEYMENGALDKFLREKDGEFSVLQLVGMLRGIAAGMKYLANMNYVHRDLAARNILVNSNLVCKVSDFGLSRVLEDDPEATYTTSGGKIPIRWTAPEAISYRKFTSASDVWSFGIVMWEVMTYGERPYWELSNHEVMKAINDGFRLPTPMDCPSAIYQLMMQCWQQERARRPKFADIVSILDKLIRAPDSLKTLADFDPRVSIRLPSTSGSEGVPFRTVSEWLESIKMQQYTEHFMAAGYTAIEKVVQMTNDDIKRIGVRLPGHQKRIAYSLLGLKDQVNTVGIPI
Epidermal growth factor receptor (Homo sapiens), P00533 [L858R,T790M], sequence (P00533 whole entry T790M/L858R, looked up): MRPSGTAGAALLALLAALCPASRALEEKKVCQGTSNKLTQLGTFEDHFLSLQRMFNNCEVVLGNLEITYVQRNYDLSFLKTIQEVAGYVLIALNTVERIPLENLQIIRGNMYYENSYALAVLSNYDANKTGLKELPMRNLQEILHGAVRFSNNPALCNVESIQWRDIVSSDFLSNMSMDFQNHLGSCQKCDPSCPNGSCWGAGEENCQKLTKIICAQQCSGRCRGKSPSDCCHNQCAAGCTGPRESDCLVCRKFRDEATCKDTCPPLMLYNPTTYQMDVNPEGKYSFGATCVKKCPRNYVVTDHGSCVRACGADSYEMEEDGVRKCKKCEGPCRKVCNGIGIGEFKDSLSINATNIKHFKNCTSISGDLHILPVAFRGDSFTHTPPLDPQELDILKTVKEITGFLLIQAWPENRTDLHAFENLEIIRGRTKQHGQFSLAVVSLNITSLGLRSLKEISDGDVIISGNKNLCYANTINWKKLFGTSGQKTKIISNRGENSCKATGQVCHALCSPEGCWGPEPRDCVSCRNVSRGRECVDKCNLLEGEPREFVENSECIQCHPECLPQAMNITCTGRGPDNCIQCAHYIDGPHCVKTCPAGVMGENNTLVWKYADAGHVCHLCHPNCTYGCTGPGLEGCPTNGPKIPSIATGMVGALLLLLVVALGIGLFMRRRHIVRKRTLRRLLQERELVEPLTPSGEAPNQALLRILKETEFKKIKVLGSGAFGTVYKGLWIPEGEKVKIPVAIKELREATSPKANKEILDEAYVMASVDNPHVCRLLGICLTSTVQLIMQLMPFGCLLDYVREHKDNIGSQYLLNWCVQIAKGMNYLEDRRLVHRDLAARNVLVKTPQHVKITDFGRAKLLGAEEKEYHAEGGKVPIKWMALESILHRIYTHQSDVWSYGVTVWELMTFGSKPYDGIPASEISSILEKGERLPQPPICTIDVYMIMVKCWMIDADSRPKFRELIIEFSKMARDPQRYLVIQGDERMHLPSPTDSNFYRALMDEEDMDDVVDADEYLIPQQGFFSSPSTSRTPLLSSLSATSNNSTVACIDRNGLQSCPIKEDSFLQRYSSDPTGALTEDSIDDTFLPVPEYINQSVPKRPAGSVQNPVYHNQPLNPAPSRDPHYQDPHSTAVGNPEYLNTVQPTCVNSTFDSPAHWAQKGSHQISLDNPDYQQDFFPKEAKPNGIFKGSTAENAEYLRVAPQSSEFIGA
Tyrosine-protein kinase CSK (Homo sapiens), sequence (P41240 2-450 limits assumed): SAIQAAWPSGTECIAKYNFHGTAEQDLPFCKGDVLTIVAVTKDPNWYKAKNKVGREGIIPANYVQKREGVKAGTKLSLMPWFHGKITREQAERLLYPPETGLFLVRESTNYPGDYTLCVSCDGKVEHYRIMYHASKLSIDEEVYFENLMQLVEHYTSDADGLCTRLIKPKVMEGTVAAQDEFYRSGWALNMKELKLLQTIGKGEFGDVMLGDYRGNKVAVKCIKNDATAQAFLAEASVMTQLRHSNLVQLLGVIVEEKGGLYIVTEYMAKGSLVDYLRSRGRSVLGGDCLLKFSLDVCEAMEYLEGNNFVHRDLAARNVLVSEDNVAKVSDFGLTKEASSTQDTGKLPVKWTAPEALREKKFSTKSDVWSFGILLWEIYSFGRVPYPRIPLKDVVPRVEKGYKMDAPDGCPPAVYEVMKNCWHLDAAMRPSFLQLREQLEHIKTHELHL

As for `COc1c(C(N)=O)cc(-c2ccc(Cl)cc2)cc1-c1ccc(S(N)(=O)=O)cc1`, the inhibition in assay [1] worked out at 4.45%; in [2], 1.62%; in [3], 2.64%; in assay [4], 1.55%; in assay [5] it was 2.79%; in assay [6], 2.2%. In addition, the inhibition in assay [7] is 8.48%; in assay [8] it was 2.27%; in assay [9] it was 5.74%; in [10], 1.41%; in assay [11], 3.77%; in [12], -1.73%. Besides, the inhibition in assay [13] came out at 0.63%; in assay [14], 1.79%; in [15], 1.53%; in [16], 3.06%; in assay [17], 4.11%; in [18], 8.42%. Moreover, the values for the inhibition in assay [19] and in assay [20] were 10.1% and 8.67%, respectively.

As to `CS(=O)(=O)CCNCc1ccc(-c2ccc3ncnc(Nc4ccc(OCc5cccc(C(F)(F)F)c5)cc4)c3c2)o1`, the inhibition in [1] was 3.02%; in [2] it was 0.91%; in assay [3] it was 2.9%; in assay [4], 15.5%; in assay [5], 58.8%; in assay [6], 6.17%. Also, the inhibition in [7] came out at 26.7%; in assay [8], 14.4%; in [9], 34.4%; in assay [10] it was 0.24%; in assay [11], 1.6%; in assay [12], 0.98%. For the same molecule, the inhibition in assay [13] came out at 3.77%; in assay [14], 0.34%; in [15] it was 0.55%; in [16] it was 2.95%; in assay [17], 2.34%; in [18], 6.4%. The inhibition was found to be 8.61% in assay [19] and 7.05% in assay [20].

Regarding `CNC(=O)c1cncc(/C=C/c2ccccc2C)c1`, the inhibition is 9.89% in assay [1]; 0.33% in [2]; 5.42% in assay [3]; 1.22% in [4]; 3.62% in assay [5]; 4.66% in assay [6]. For the same molecule, the inhibition in assay [7] was determined as 11.7%; in [8], 3.44%; in assay [9], 5.67%; in assay [10], 1.07%; in assay [11] it was 4.37%; in [12], 1.98%. Also, the inhibition in [13] came out at 6.74%; in [14] it was 2.22%; in [15] it was 3.92%; in assay [16], 6.53%; in [17], 6.47%; in assay [18], 11.7%. Also, the inhibition in assay [19] came out at 26.1%; in assay [20], 7.84%.

On to `COC(=O)Nc1nc2ccc(Oc3ccc(NC(=O)Nc4cc(C(F)(F)F)ccc4F)cc3)cc2s1`, for which the inhibition in [1] is 33.4%; in assay [2], 62.7%; in assay [3], 83.6%; in [4], 1.66%; in assay [5], 3.16%; in assay [6] it was -2.69%. Also, the inhibition in assay [7] is 2.24%; in assay [8], -1.23%; in assay [9], 1.41%; in [10] it was 0.17%; in [11], -0.72%; in assay [12], 1.64%. In addition, the inhibition in [13] is -2.5%; in assay [14], 63.5%; in assay [15], 93.5%; in assay [16], 51.3%; in assay [17] it was 68.4%; in [18], 83.3%. Besides, the results for the inhibition in assay [19] and in assay [20] were 86.1% and 74.1%, respectively.
